“And” between values parts separate entries of the source, which are not always exact repeats. Equal values may be shown once. Hit rate of the full screen: of about 5,500 compounds, about 2,000 (36%) were called active. Inconclusive results (about 18%) are left out. No stated cut-off is given here; in the data, active means normalized growth mostly below about 0.91 (no sharp cut-off); inconclusive means no clear call, values can overlap the other calls; inactive means mostly above about 0.92. The list shows a part of the results.
Assay: chemical genetic growth profiling, strain panel (AID 1159580);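 further: tested at 20 µM; growth read once vehicle control cultures reached saturation at 30 °C; 1 = growth at the plate median or of vehicle wells; lower values mean less growth of the strain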
Settings: S. cerevisiae deletion strains, growth OD

Measured: normalized growth

CC12CCC3C(CC3(C)C)C(C)(CCC1=O)O2 (stereo unspecified)
inactive: locus YAL021C, strain ccr4, active compounds read low 1.04 | locus YAL026C, strain drs2, active compounds read low 1.01 | locus YAL030W, strain snc1, active compounds read low 0.994 | locus YBL061C, strain skt5, active compounds read low 0.99 | locus YBR009C, strain hhf1, active compounds read low 1.01 | locus YBR021W, strain FUR4, active compounds read low 1.01 | locus YBR023C, strain chs3, active compounds read low 0.996 | locus YBR171W, strain sec66, active compounds read low 0.985 | locus YBR229C, strain ROT2, active compounds read low 1.01 | locus YBR231C, strain swc5, active compounds read low 0.983 | locus YBR279W, strain paf1, active compounds read low 1.02 | locus YCL011C, strain gbp2, active compounds read low 1.01 | locus YCL016C, strain dcc1, active compounds read low 1.01 | locus YCL029C, strain bik1, active compounds read low 1.03 | locus YCL061C, strain MRC1, active compounds read low 1.01 | locus YCL069W, strain vba3, active compounds read low 1 | locus YCR088W, strain abp1, active compounds read low 0.981 | locus YDL005C, strain med2, active compounds read low 0.972 | locus YDL035C, strain GPR1, active compounds read low 1.01 | locus YDL040C, strain nat1, active compounds read low 0.99 | locus YDL074C, strain BRE1, active compounds read low 1.07 | locus YDL101C, strain DUN1, active compounds read low 1.02 | locus YDL185W, strain tfp1, active compounds read low 1.02 | locus YDL192W, strain arf1, active compounds read low 1.01 | locus YDR001C, strain nth1, active compounds read low 0.986 | locus YDR069C, strain doa4, active compounds read low 1.01 | locus YDR101C, strain arx1, active compounds read low 0.983 | locus YDR137W, strain rgp1, active compounds read low 0.977 | locus YDR159W, strain sac3, active compounds read low 0.982 | locus YDR162C, strain NBP2, active compounds read low 1.03 | locus YDR195W, strain ref2 0.934 | locus YDR297W, strain sur2, active compounds read low 1.01 | locus YDR318W, strain mcm21, active compounds read low 1.03 | locus YDR334W, strain swr1, active compounds read low 1 | locus YDR335W, strain msn5, active compounds read low 1 | locus YDR388W, active compounds read low 1.01 | locus YDR392W, strain spt3, active compounds read low 0.939 | locus YDR502C, strain sam2, active compounds read low 1.04 | locus YEL003W, strain gim4, active compounds read low 0.995 | locus YEL037C, strain rad23, active compounds read low 1.01 | locus YEL061C, strain CIN8 (second series), active compounds read low 0.992 | locus YEL061C, strain CIN8, active compounds read low 1.01 | locus YER015W, strain faa2, active compounds read low 1 | locus YER016W, strain bim1, active compounds read low 0.988 | locus YER110C, active compounds read low 1.02 | locus YER111C, strain swi4, active compounds read low 0.987 | locus YER155C, strain BEM2 (second series), active compounds read low 0.967 | locus YER155C, strain BEM2, active compounds read low 1.01 | locus YER167W, strain BCK2, active compounds read low 1 | locus YFR010W, strain ubp6, active compounds read low 1.01 | locus YGL078C, strain dbp3, active compounds read low 1.01 | locus YGL086W, strain mad1, active compounds read low 1.01 | locus YGL167C, strain pmr1, active compounds read low 0.99 | locus YGL173C, strain kem1, active compounds read low 0.999 | locus YGL227W, strain vid30, active compounds read low 0.989 | locus YGL240W, strain doc1, active compounds read low 0.943 | locus YGL248W, strain PDE1, active compounds read low 1.05 | locus YGL253W, strain hxk2, active compounds read low 1.02 | locus YGR078C, strain PAC10, active compounds read low 1.04 | locus YGR135W, strain pre9, active compounds read low 1.05 | locus YGR252W, strain gcn5, active compounds read low 1.07 | locus YHR013C, strain ard1, active compounds read low 1.01 | locus YHR027C, strain rpn1, active compounds read low 0.988 | locus YHR030C, strain SLT2, active compounds read low 1.01 and 1.05 | locus YHR079C, strain IRE1 (second series), active compounds read low 1.02 | locus YHR079C, strain IRE1, active compounds read low 1.03 | locus YHR094C, strain hxt1, active compounds read low 1.01 | locus YHR129C, strain ARP1, active compounds read low 1.01 | locus YHR142W, strain chs7, active compounds read low 1 | locus YHR200W, strain rpn10, active compounds read low 1.02 | locus YIL066C, strain RNR3, active compounds read low 1.01 | locus YIL073C, strain SPO22, active compounds read low 1.08 | locus YIL125W, strain kgd1, active compounds read low 1 | locus YIR030C, strain dcg1, active compounds read low 1.02 | locus YJL092W, strain hpr5, active compounds read low 0.997 | locus YJL095W, strain BCK1 (second series), active compounds read low 1.01 | locus YJL095W, strain BCK1, active compounds read low 1.06 and 1.04 | locus YJL115W, strain asf1, active compounds read low 0.976 | locus YJL129C, strain trk1, active compounds read low 0.991 | locus YJL134W, strain LCB3, active compounds read low 1.02 | locus YJL154C, strain vps35, active compounds read low 0.991 | locus YJL164C, strain tpk1, active compounds read low 1.04 | locus YJL166W, strain qcr8, active compounds read low 0.984 | locus YJL168C, strain set2, active compounds read low 1.01 | locus YJL187C, strain SWE1 (second series), active compounds read low 1.04 | locus YJL187C, strain SWE1, active compounds read low 1
